Assay results taken from PubChem BioAssay AID1159580 (chemical genetic matrix, 2015).
Values joined by “and” are separate entries in the source; they are usually repeats but may differ in a detail not shown here. Equal values may be shown once. Out of some 5,500 compounds screened, about 2,000 (36%) were called active. Roughly 18% stayed inconclusive and do not appear here. Cut-off read from the data, not from the text of the source: active = normalized growth mostly below about 0.91 (no sharp cut-off); inconclusive = no clear call, values can overlap the other calls; inactive = mostly above about 0.92. Some of the results follow.

Test: chemical genetic growth profiling, strain panel (AID 1159580);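 note: tested at 20 µM; growth read once vehicle control cultures reached saturation at 30 °C; 1 = growth at the plate median or of vehicle wells; lower values mean less growth of the strain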
Details: S. cerevisiae deletion strains, growth OD

Measured: normalized growth

CCCc1nn(C)c2c(=O)[nH]c(-c3cc(S(=O)(=O)N4CCN(C)CC4)ccc3OCC)nc12
inactive: locus YAL013W, strain DEP1, active compounds read low 1.02 | locus YAL021C, strain ccr4, active compounds read low 0.991 | locus YAL026C, strain drs2, active compounds read low 0.988 | locus YAL030W, strain snc1, active compounds read low 0.997 | locus YBL061C, strain skt5, active compounds read low 0.989 | locus YBR009C, strain hhf1, active compounds read low 1 | locus YBR021W, strain FUR4, active compounds read low 1.05 | locus YBR023C, strain chs3, active compounds read low 0.988 | locus YBR171W, strain sec66, active compounds read low 0.99 | locus YBR229C, strain ROT2, active compounds read low 1.02 | locus YBR231C, strain swc5, active compounds read low 0.988 | locus YBR279W, strain paf1, active compounds read low 0.985 | locus YCL011C, strain gbp2, active compounds read low 0.987 | locus YCL016C, strain dcc1, active compounds read low 0.994 | locus YCL029C, strain bik1, active compounds read low 0.993 | locus YCL061C, strain MRC1, active compounds read low 0.981 | locus YCL069W, strain vba3, active compounds read low 0.992 | locus YCR088W, strain abp1, active compounds read low 0.983 | locus YDL005C, strain med2, active compounds read low 0.987 | locus YDL035C, strain GPR1, active compounds read low 1.03 | locus YDL040C, strain nat1, active compounds read low 0.991 | locus YDL074C, strain BRE1, active compounds read low 1.07 | locus YDL101C, strain DUN1, active compounds read low 1.02 | locus YDL134C, strain PPH21, active compounds read low 1.03 | locus YDL185W, strain tfp1, active compounds read low 1 | locus YDL192W, strain arf1, active compounds read low 0.989 | locus YDR001C, strain nth1, active compounds read low 0.989 | locus YDR069C, strain doa4, active compounds read low 0.991 | locus YDR101C, strain arx1, active compounds read low 0.991 | locus YDR137W, strain rgp1, active compounds read low 0.986 | locus YDR150W, strain NUM1, active compounds read low 1.02 | locus YDR159W, strain sac3, active compounds read low 1 | locus YDR162C, strain NBP2, active compounds read low 1.01 | locus YDR195W, strain ref2 0.978 | locus YDR297W, strain sur2, active compounds read low 0.991 | locus YDR318W, strain mcm21, active compounds read low 1 | locus YDR334W, strain swr1, active compounds read low 0.989 | locus YDR335W, strain msn5, active compounds read low 0.993 | locus YDR388W, active compounds read low 0.962 | locus YDR392W, strain spt3, active compounds read low 0.989 | locus YDR502C, strain sam2, active compounds read low 0.99 | locus YEL003W, strain gim4, active compounds read low 0.995 | locus YEL037C, strain rad23, active compounds read low 0.992 | locus YEL061C, strain CIN8 (second series), active compounds read low 0.988 | locus YEL061C, strain CIN8, active compounds read low 1.02 | locus YER015W, strain faa2, active compounds read low 0.994 | locus YER016W, strain bim1, active compounds read low 0.988 | locus YER110C, active compounds read low 0.974 | locus YER111C, strain swi4, active compounds read low 0.989 | locus YER155C, strain BEM2 (second series), active compounds read low 0.987 | locus YER155C, strain BEM2, active compounds read low 1.01 | locus YER167W, strain BCK2, active compounds read low 1.03 | locus YFR010W, strain ubp6, active compounds read low 0.98 | locus YGL078C, strain dbp3, active compounds read low 0.985 | locus YGL086W, strain mad1, active compounds read low 0.992 | locus YGL167C, strain pmr1, active compounds read low 1 | locus YGL173C, strain kem1, active compounds read low 0.983 | locus YGL227W, strain vid30, active compounds read low 0.988 | locus YGL240W, strain doc1, active compounds read low 1 | locus YGL248W, strain PDE1, active compounds read low 1.02 | locus YGL253W, strain hxk2, active compounds read low 0.995 | locus YGR078C, strain PAC10, active compounds read low 1.04 | locus YGR135W, strain pre9, active compounds read low 0.995 | locus YGR229C, strain SMI1, active compounds read low 1.03 | locus YGR252W, strain gcn5, active compounds read low 0.953 | locus YHR013C, strain ard1, active compounds read low 0.956 | locus YHR027C, strain rpn1, active compounds read low 0.992 | locus YHR030C, strain SLT2, active compounds read low 1.02 and 1.03 | locus YHR079C, strain IRE1 (second series), active compounds read low 0.991 | locus YHR079C, strain IRE1, active compounds read low 1.05 | locus YHR094C, strain hxt1, active compounds read low 0.995 | locus YHR129C, strain ARP1, active compounds read low 1.02 | locus YHR142W, strain chs7, active compounds read low 0.99 | locus YHR200W, strain rpn10, active compounds read low 1 | locus YIL066C, strain RNR3, active compounds read low 1.03 | locus YIL073C, strain SPO22, active compounds read low 1.06 | locus YIL125W, strain kgd1, active compounds read low 0.994 | locus YIR030C, strain dcg1, active compounds read low 0.997 | locus YJL092W, strain hpr5, active compounds read low 0.99 | locus YJL095W, strain BCK1 (second series), active compounds read low 0.986 | locus YJL095W, strain BCK1, active compounds read low 1.04 and 1.01 | locus YJL115W, strain asf1, active compounds read low 0.993 | locus YJL129C, strain trk1, active compounds read low 0.995 | locus YJL134W, strain LCB3, active compounds read low 1.01 | locus YJL154C, strain vps35, active compounds read low 0.988 | locus YJL164C, strain tpk1, active compounds read low 0.999 | locus YJL166W, strain qcr8, active compounds read low 0.991 | locus YJL168C, strain set2, active compounds read low 0.995 | locus YJL187C, strain SWE1 (second series), active compounds read low 1.02 | locus YJL187C, strain SWE1, active compounds read low 0.991 | locus YJR043C, strain POL32, active compounds read low 1.04 | locus YJR066W, strain TOR1, active compounds read low 0.981
